In all, about 1,300 compounds went through this assay and fewer than 10 were called active. Not shown: some 3% with an inconclusive outcome. Calls follow the shape of the dose curve; as a rule, active = well fitted inhibition curve with a large enough effect; inconclusive = small, poorly fitted or top-dose-only effect; inactive = flat fitted curve, though single readings scatter. Only a sample is shown.

This test has as its system T1, .
T1 sequence (whole entry): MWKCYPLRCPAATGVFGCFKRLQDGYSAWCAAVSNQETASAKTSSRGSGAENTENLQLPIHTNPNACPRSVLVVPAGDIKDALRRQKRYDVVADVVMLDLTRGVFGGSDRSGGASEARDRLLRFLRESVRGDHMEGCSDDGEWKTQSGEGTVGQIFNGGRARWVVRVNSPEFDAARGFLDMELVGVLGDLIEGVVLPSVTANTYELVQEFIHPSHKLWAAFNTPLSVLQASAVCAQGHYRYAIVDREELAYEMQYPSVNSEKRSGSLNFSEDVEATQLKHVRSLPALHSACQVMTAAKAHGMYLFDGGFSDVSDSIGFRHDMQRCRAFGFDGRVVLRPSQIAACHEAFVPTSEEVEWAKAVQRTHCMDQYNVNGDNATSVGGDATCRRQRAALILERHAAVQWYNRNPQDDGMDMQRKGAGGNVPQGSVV
The test is described as follows: qHTS of Trypanosoma Brucei Inhibitors: LOPAC Validation (AID 624147). In general terms: qHTS replaces the single test concentration by a dilution series.
On to `N.N.[Cl][Pt][Cl]`, for which the call was active.
